# Assay results reported in PubChem BioAssay AID1861 (The Scripps Research Institute Molecular Screening Center, 2009).
# Screen size: about 290,000 compounds; about 3,100 (1.1%) were called active. No stated cut-off is given here; in the data, active means inhibition above about 16% (passing the limit was not always enough); inactive means the rest. What follows is part of a selection rich in actives, with near analogues and random picks from the rest.
# Biological target: Neuropeptides B/W receptor type 1 (Homo sapiens) (UniProt P48145)
# Sequence (P48145 whole entry, looked up): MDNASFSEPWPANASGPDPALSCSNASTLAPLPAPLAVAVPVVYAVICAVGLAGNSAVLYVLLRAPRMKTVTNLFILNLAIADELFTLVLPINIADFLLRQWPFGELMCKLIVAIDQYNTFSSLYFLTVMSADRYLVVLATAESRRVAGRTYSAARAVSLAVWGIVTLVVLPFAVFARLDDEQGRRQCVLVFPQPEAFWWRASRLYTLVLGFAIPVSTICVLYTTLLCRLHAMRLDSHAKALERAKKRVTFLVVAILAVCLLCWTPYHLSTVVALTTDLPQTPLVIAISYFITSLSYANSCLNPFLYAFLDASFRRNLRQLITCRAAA
# Test: blockers of human neuropeptide B/W receptor 1 – cell-based, fluorescence, single concentration, primary screen (AID 1861);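 further: cells stimulated with the agonist NPW; 0% = agonist with vehicle and 100% = vehicle without agonist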
# Details: GPR7-expressing cells, fluorescence antagonist assay; at 4.4 µM; stronger effect = higher value
row,Compound,inhibition
1,Cc1cccc(NC(=O)c2ccc3nsnc3c2)c1C,4.08% (inactive)
2,O=C(CSCc1ccc([N+](=O)[O-])cc1)NCCSCc1ccccc1,44.7% (active)
3,COc1ccc(C2=NN(C(=O)c3ccccc3C(=O)O)C(c3ccccc3O)C2)cc1 (stereo not given),1.53% (inactive)
4,O=C(CSCc1ccc([N+](=O)[O-])cc1)Nc1cccc(C(=O)Nc2ccccc2C(=O)O)c1,-8.22% (inactive)
5,O=C(Nc1ccccc1Cl)/C(Cl)=C(\Cl)S(=O)c1ccccc1 (stereo not given),23.4% (active)
6,Cc1ccc(C)c(SCc2nc3sc(C(=O)O)c(C)c3c(=O)[nH]2)c1,-16.9% (inactive)
7,CC(Oc1cccc(Cl)c1)C(=O)NC1CC(C)(C)NC(C)(C)C1 (stereo not given),-7.54% (inactive)
8,NC(=O)COc1ccccc1C(=O)NC12CC3CC(CC(C3)C1)C2,-4.36% (inactive)
9,CCOC(CNC(=O)C1CCN(S(=O)(=O)c2ccc3nc4c(c(C(=O)O)c3c2)CC(C)CC4)CC1)OCC (stereo not given),-21.9% (inactive)
10,COc1ccccc1NC(=O)CSc1nc2sc3c(c2c(=O)n1-c1ccccc1)CCN(C)C3,4.04% (inactive)
11,O=C(CSc1ccc(-c2ccc(Br)cc2)nn1)NCC1CCCO1 (stereo not given),-0.63% (inactive)
12,CC1(C)CC(N(Cc2ccccc2)C(=O)Cc2ccccc2)CCO1 (stereo not given),-11.1% (inactive)
13,CC1(C)CC(CNCCC(c2ccc(F)cc2)c2ccco2)CCO1 (stereo not given),27.9% (active)
14,Nc1nnn(CC(=O)N/N=C/c2ccc(O)cc2)n1,5.08% (inactive)
15,CC(=O)NCCC(=O)Nc1nc(-c2ccc3c(c2)OCCO3)cs1,21.3% (inactive)
16,COc1cc2ccccc2cc1C(=O)Nc1ccc(NC(=O)c2cccs2)cc1,-3.15% (inactive)
17,CCn1ccnc1CN(C)C(=O)c1cc(COc2ccc(-n3cncn3)cc2)on1,-16.5% (inactive)
18,O=C1CSC(c2ccccc2)N1c1nc(-c2ccc(Cl)cc2Cl)cs1 (stereo not given),-0.11% (inactive)
19,Cc1ccc(NC2=C(Cl)C(=O)OC2OC(=O)c2ccccc2C)cc1 (stereo not given),36.4% (active)
20,O=C(Nc1ccc(C2CC2(Cl)Cl)cc1)c1cccc([N+](=O)[O-])c1 (stereo not given),-6.54% (inactive)
21,COc1ccccc1-n1c(SCC(=O)Nc2cccc(C(=O)O)c2)nnc1-c1ccccc1O,-17.1% (inactive)
22,COc1ccc(CC(=O)NC(C)CCc2ccccc2)cc1 (stereo not given),-6.45% (inactive)
23,Oc1cccc(/C=N/Nc2ccc(Cl)nn2)c1O,43.7% (active)
24,CC(=O)N1c2ccc(S(=O)(=O)N3CCCC(C(=O)Nc4cccc(Cl)c4)C3)cc2CC1C (stereo not given),2.68% (inactive)
25,CCN(CC)S(=O)(=O)c1ccc(N2CCN(C)CC2)c(NC(=O)Nc2ccccc2F)c1,6.45% (inactive)
26,Cc1ccc(NC(=O)C/C(N)=N/O)cc1Cl,-9.83% (inactive)
27,Cc1ccc(NC(=O)CN2CCC3(O)CCCCC3C2c2ccc3c(c2)OCO3)c(C)c1 (stereo not given),21.5% (active)
28,CC(C)OCCCNc1ncnc2c1[nH]c1ccc(F)cc12,26.6% (active)

row,Compound,inhibition
1,COc1cccc(/C=C2/SC(=S)N(CC(=O)NC3C=CS(=O)(=O)C3)C2=O)c1 (stereo not given),-2.21% (inactive)
2,CC1CN(C(=O)CCC(=O)NCc2cccnc2)c2ccccc2O1 (stereo not given),6.78% (inactive)
3,Cc1cc(Cl)ccc1OCCCC(=O)NCc1ccccn1,5.1% (inactive)
4,Cc1cccc(CS(=O)(=O)c2ncc(Cl)c(C(=O)Nc3ccc(F)cc3)n2)c1,39.8% (active)
5,CCN(CC)c1ccc([N+](=O)[O-])cc1C(=O)O,-0.91% (inactive)
6,Cc1cc(NC(=O)Nc2c[nH]c(=O)[nH]c2=O)ccc1Br,-12.8% (inactive)
7,Cc1ccc(C(=O)OCC(=O)NC(=O)Cc2ccccc2)c(O)c1,-16.1% (inactive)
8,CC(C)NC(=O)C(c1ccc(F)cc1)N(C(=O)CCC(=O)Nc1ccccn1)c1ccccc1F (stereo not given),-14.6% (inactive)
9,COC(=O)C(C)Oc1ccc2c(c1)O/C(=C\c1cccc(Br)c1)C2=O (stereo not given),-5.02% (inactive)
10,COCc1ccc(C(=O)NC2CC(C)(C)Cc3c2cnn3-c2ccc(C)cc2)o1 (stereo not given),-0.16% (inactive)
11,COc1ccccc1C(=O)N1C(CC(=O)Nc2ccccc2C)C(=O)NC2CCCCC21 (stereo not given),-5.63% (inactive)
12,CCOC(=O)Cn1c(CN(Cc2ccccc2)Cc2ccccc2)nc2c1c(=O)[nH]c(=O)n2C,-9.45% (inactive)
13,CCOc1ccc(NC(=O)CN2CCN(CC(=O)Nc3ccc(OC)cc3)CC2)cc1,2.08% (inactive)
14,COc1ccc(-n2nc(C(=O)NCC(=O)N3CCN(c4ccccc4OC)CC3)c3ccccc3c2=O)c(OC)c1,1.21% (inactive)
15,O=C(Nc1c2c(nn1-c1ccccc1)CS(=O)(=O)C2)C1CCCC1,4.15% (inactive)
16,CCOc1ccc(C(=O)NC(=S)Nc2ccc(NC(=O)C(C)C)cc2)cc1[N+](=O)[O-],-1.37% (inactive)
17,CCN(CC)CCn1cnc2c1c(=O)[nH]c(=O)n2Cc1ccccc1,-8.02% (inactive)
18,O=C(NC(=O)c1ccccc1)NC(=O)c1ccccc1,6% (inactive)
19,CCN(CC)S(=O)(=O)c1ccc(NC(=O)c2cnc(C)cn2)cc1,-18.4% (inactive)
20,OC(COc1ccc(Br)cc1)CN1CCCC1 (stereo not given),-9.13% (inactive)
21,O=C(NCc1ccccc1Cl)C1CCN(S(=O)(=O)c2cccc3nonc23)CC1,-5.03% (inactive)
22,CC(=O)Nc1ccc(Oc2ccc3c(c2)C(=O)NC3=O)cc1,7.14% (inactive)
23,COc1cccc(N(CC(=O)Nc2cccc(N(C)S(C)(=O)=O)c2)S(C)(=O)=O)c1,-7.36% (inactive)
24,CCOCC(=O)Nc1ncc(S(=O)(=O)c2ccc([N+](=O)[O-])cc2)s1,19.5% (active)
25,CNS(=O)(=O)c1cccc(C(=O)NC2CCCc3ccccc32)c1 (stereo not given),-8.59% (inactive)
26,Cc1ccc(NC(=O)CN2C(=O)NC(C)(c3ccc(Cl)cc3)C2=O)c(Br)c1 (stereo not given),22.3% (active)
27,Cc1ccc(C(=O)NC(=S)Nc2ccccc2C)cc1,-4.66% (inactive)
